Test results: the supplement of paper PMC6555819

Experiments:
Assay in all cases: PBM binding z-score (relative to random genomic background probes); higher = stronger binding; sequences stand for … in GC…GCGATTGACAGCGTAGAATGAAGG
[1] = system: FXR:RXRa (NR concentration 270 nM, RXRa partner concentration 90 nM)
Procedure, shortened: (§1)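 Probes were double-stranded and carried 34-nt variable regions with direct-repeat seeds, single-nucleotide variants, half-site ablations and random human genomic background sequences, printed on custom Agilent 4×180K protein-binding microarrays. Arrays were incubated 1 h with ligand-free nuclear receptor dimers in PBS pH 7.4, 2% milk, 0.02% Triton X-100, 1 mM DTT, 0.2 mg/mL BSA and 0.4 mg/ml salmon testes DNA. Antibodies against each partner (one per run) detected binding, and scanned fluorescence was regression-normalized. Binding z-scores use the random background probes as reference.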

[2] = system: LXRa:RXRa (NR concentration 270 nM, RXRa partner concentration 90 nM)
Procedure, shortened: as §1

[3] = system: LXRa homodimer (NR concentration 270 nM)
Procedure, shortened: as §1

[4] = system: LXRb:RXRa (NR concentration 270 nM, RXRa partner concentration 90 nM)
Procedure, shortened: as §1

[5] = system: LXRb homodimer (NR concentration 270 nM)
Procedure, shortened: as §1

[6] = system: PPARa:RXRa (NR concentration 270 nM, RXRa partner concentration 90 nM)
Procedure, shortened: as §1

[7] = system: PPARg:RXRa (NR concentration 180 nM, RXRa partner concentration 90 nM)
Procedure, shortened: as §1

[8] = system: PPARg:RXRa 270nM:90nM, anti-RXR (NR concentration 270 nM, RXRa partner concentration 90 nM)
Procedure, shortened: as §1

[9] = system: PPARg:RXRa 30nM:10nM, anti-RXR (NR concentration 30 nM, RXRa partner concentration 10 nM)
Procedure, shortened: as §1

[10] = system: PPARg:RXRa 90nM:30nM, anti-RXR (NR concentration 90 nM, RXRa partner concentration 30 nM)
Procedure, shortened: as §1

[11] = system: PPARg:RXRa DBDmut IVT, anti-RXR (DBD mutation: RXRa K156A/R161A, NR concentration 270 nM, RXRa partner concentration 90 nM)
Procedure, shortened: as §1

[12] = system: PPARg:RXRa IVT, anti-PPARg (NR concentration 270 nM, RXRa partner concentration 90 nM)
Procedure, shortened: as §1

[13] = system: PPARg DBDmut:RXRa IVT, anti-PPARg (DBD mutation: PPARg1 K132A/R137A, NR concentration 270 nM, RXRa partner concentration 90 nM)
Procedure, shortened: as §1

[14] = system: PPARg DBDmut IVT, anti-PPARg (DBD mutation: PPARg1 K132A/R137A, NR concentration 270 nM)
Procedure, shortened: as §1

[15] = system: PPARg homodimer (NR concentration 180 nM)
Procedure, shortened: as §1

[16] = system: PXR:RXRa (NR concentration 270 nM, RXRa partner concentration 90 nM)
Procedure, shortened: as §1

[17] = system: PXR homodimer (NR concentration 270 nM)
Procedure, shortened: as §1

[18] = system: RARa:RXR (NR concentration 270 nM, RXRa partner concentration 90 nM)
Procedure, shortened: as §1

[19] = system: RARa homodimer (NR concentration 270 nM)
Procedure, shortened: as §1

[20] = system: RARb:RXRa (NR concentration 270 nM, RXRa partner concentration 90 nM)
Procedure, shortened: as §1

Sequence | PBM binding z-score [1] | PBM binding z-score [2] | PBM binding z-score [3] | PBM binding z-score [4] | PBM binding z-score [5] | PBM binding z-score [6] | PBM binding z-score [7] | PBM binding z-score [8] | PBM binding z-score [9] | PBM binding z-score [10] | PBM binding z-score [11] | PBM binding z-score [12] | PBM binding z-score [13] | PBM binding z-score [14] | PBM binding z-score [15] | PBM binding z-score [16] | PBM binding z-score [17] | PBM binding z-score [18] | PBM binding z-score [19] | PBM binding z-score [20]
TCTTGTAGATCAAGCAGGTAAAGAAAGCCTGAGT | 0.242 | 0.228 | -0.344 | 0.219 | -0.624 | 0.499 | -0.39 | 0.967 | 2.41 | 1.62 | 1.45 | 0.35 | 0.0649 | 0.0829 | 0.161 | 0.0667 | 0.176 | 0.203 | -0.0123 | -0.301
TCGAGTAGGTGAGTCGGGGCATTCAGCCAACATA | -0.0608 | -0.132 | -0.66 | 0.164 | -0.758 | 0.821 | 0.173 | 0.652 | 0.673 | 0.803 | 3.41 | 2.92 | -0.294 | -0.634 | -0.137 | -0.178 | -0.0256 | -0.138 | -0.397 | 0.298
GCAGACAGATGAAACGCAGGTAACTCAGGGTGGC | -0.734 | -0.704 | -0.594 | -0.986 | -1.14 | -0.624 | 0.616 | -0.641 | -0.438 | -0.564 | -0.362 | -0.767 | -1.03 | -0.761 | -1.19 | -0.681 | -0.52 | -0.161 | -0.884 | -1.1
AGAACGAGGGCACGCTAAGTTGATAGCAGAGTAG | 0.75 | 0.717 | -0.396 | 0.353 | -0.515 | 2.07 | 2.2 | 1.87 | 0.473 | 1.22 | 4.41 | 3.93 | 1.79 | 0.754 | 0.364 | 1.11 | 0.0616 | 1.3 | -0.579 | 2.51
CGTCCAAGGTGAGAGAGGTCAGTGAATGCCGAGT | 2.18 | 2.18 | 0.878 | 2.05 | -0.732 | 3.11 | 1 | 1.7 | 0.115 | 1.07 | 2.16 | 2.49 | -1.39 | -1.25 | 2.8 | 3.75 | 2.87 | 3.54 | 0.726 | 3.46
CATACAGGGTCAGCTAGGCCTGAGTAGGGACGGC | 4.59 | 2.64 | -0.384 | 1.79 | 0.0921 | 4.12 | 3.11 | 2.94 | 0.751 | 1.89 | 1.1 | 2.26 | 0.675 | -0.0533 | 1.27 | 1.8 | -0.411 | 3.27 | 0.583 | 3.86
ATATGTAGGTTAAGGGTTATTCAGGTTGGTTCGC | 2.31 | 3.16 | 1.3 | 2.8 | 1.11 | 5.82 | 10.4 | 8.81 | 8.91 | 9.75 | 7.57 | 7.51 | 3.47 | 3.04 | 2.78 | 2.84 | 1.6 | 2.88 | 2.39 | 1.88
